Test results taken from the supplement of paper PMC10849652.
Targets with a hit are over-represented here; the source holds about 8,800 in all. About 0.5% of all pairs of compound and target were hits.

Columns and labels:
Assay in all cases: log2 fold change, soluble protein after heating vs DMSO (PISA); higher = thermal stabilisation; K562 lysate, 10 uM; active = over 0.2 and 3.5 SD of the protein, either way, in both replicates (recomputed)
ibrutinib = compound: C=CC(=O)N1CCC[C@@H](n2nc(-c3ccc(Oc4ccccc4)cc3)c3c(N)ncnc32)C1 [ibrutinib]
In short: (§1)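 To prepare the extract, K562 pellets were dounce-homogenised in PBS pH 7.4 with 1 mM MgCl2, giving crude material at 1 mg/mL protein. This was treated with 10 μM compound for 30 min, then heated in aliquots for 3 min over 48°C-58°C before pooling and addition of NP-40 to 0.5% at 4°C. Centrifugation at 21,000xg for 90 min left soluble protein in the supernatant, which TMTpro 16plex LC-MS/MS quantified with equalised channel sums. Results are log-two fold changes in thermal stability compared with solvent controls, from duplicates.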

[1] = compound: CC(=O)c1cnc2ccc(-c3cc(Cl)c(O)c(Cl)c3)nc2c1N[C@H]1CC[C@H](CN(C)C)CC1
In short: as §1

ralimetinib = compound: CC(C)(C)Cn1c(N)nc2ccc(-c3[nH]c(C(C)(C)C)nc3-c3ccc(F)cc3)nc21 [ralimetinib]
In short: as §1

[2] = compound: CC(C)(O)CC(=O)NCCn1ccc2ncnc(Nc3ccc(Oc4cccc(C(F)(F)F)c4)c(Cl)c3)c21
In short: as §1

[3] = compound: CC(C)C1=C2N=C(C=C(N2N=C1)NCC3=CC=CC=C3)NCCCCCCN
In short: as §1

[4] = compound: CC1=C(C(CC(=O)N1)C2=CC=C(C=C2)C(F)(F)F)C(=O)NC3=C(C=C4C(=C3)C=NN4)F
In short: as §1

[5] = compound: CC1=C(C2=C(C=C1)C(=O)C3=CC=CC=C3N2CCCN)C
In short: as §1

[6] = compound: CC1=C(C=C(C=C1)NC(=O)C2=CC(=CC=C2)C(C)(C)C#N)NC3=CC4=C(C=C3)N=CN(C4=O)C
In short: as §1

[7] = compound: CC1=C(C=C(C=C1)NC(=O)C2=CC(=CC=C2)N(C)C)NC(=O)C3=CC=C(C=C3)O
In short: as §1

[8] = compound: CC1=CC=C(C=C1)SC2=C3C=C(SC3=CN=C2)C(=O)N
In short: as §1

Measured: log2 fold change

ATP13A1 (UniProt Q9HD20)
UniProt Q9HD20, sequence (Q9HD20 whole entry, looked up): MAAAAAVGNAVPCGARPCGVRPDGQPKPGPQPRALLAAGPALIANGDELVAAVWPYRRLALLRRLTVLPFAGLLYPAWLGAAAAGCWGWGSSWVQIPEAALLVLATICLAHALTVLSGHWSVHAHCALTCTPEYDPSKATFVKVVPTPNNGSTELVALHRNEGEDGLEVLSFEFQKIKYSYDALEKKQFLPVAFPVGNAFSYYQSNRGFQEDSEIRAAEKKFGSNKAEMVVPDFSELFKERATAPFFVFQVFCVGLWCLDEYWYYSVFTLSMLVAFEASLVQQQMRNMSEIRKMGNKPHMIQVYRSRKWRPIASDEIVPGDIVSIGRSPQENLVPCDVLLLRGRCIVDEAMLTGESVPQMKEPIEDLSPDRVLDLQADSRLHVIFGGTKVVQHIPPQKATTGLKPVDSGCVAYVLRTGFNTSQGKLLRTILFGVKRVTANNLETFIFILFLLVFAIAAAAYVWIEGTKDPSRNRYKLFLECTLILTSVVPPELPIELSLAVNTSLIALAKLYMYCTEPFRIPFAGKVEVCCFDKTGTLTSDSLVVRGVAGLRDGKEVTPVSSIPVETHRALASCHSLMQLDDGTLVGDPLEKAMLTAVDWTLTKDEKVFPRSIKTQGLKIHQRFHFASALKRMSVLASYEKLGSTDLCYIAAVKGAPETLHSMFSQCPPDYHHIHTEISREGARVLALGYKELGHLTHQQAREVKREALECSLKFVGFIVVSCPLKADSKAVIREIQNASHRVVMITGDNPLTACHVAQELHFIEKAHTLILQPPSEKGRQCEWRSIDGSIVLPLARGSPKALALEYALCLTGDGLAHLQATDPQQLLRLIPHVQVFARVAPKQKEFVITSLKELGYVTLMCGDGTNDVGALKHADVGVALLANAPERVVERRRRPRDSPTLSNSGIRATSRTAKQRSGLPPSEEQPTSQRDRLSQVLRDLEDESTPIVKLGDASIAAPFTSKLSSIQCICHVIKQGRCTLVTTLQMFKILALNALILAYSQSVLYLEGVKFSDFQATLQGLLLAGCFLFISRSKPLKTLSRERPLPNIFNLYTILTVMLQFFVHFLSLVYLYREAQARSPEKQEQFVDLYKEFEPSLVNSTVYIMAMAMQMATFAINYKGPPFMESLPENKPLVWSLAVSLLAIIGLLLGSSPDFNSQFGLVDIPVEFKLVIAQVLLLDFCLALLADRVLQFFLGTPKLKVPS
inactive: ibrutinib -0.021 | [1] 0.048 | ralimetinib 0.029 | [2] -0.104 | [3] 0.036 | [4] 0.005 | [5] -0.089 | [6] -0.108 | [7] 0.062 | [8] 0.007

CBX5 (UniProt P45973)
UniProt P45973, sequence (P45973 whole entry, looked up): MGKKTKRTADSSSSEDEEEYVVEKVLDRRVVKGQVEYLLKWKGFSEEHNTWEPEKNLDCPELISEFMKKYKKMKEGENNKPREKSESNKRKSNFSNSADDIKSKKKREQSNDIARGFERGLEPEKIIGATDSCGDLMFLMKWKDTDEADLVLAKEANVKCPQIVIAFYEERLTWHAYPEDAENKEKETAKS
inactive: ibrutinib -0.047 | [1] -0.007 | ralimetinib -0.024 | [2] -0.087 | [3] -0.02 | [4] -0.088 | [5] -0.02 | [6] 0.028 | [7] 0.007 | [8] -0.033

BCAR1 isoform 6 (UniProt P56945)
UniProt P56945, sequence (P56945 whole entry, looked up): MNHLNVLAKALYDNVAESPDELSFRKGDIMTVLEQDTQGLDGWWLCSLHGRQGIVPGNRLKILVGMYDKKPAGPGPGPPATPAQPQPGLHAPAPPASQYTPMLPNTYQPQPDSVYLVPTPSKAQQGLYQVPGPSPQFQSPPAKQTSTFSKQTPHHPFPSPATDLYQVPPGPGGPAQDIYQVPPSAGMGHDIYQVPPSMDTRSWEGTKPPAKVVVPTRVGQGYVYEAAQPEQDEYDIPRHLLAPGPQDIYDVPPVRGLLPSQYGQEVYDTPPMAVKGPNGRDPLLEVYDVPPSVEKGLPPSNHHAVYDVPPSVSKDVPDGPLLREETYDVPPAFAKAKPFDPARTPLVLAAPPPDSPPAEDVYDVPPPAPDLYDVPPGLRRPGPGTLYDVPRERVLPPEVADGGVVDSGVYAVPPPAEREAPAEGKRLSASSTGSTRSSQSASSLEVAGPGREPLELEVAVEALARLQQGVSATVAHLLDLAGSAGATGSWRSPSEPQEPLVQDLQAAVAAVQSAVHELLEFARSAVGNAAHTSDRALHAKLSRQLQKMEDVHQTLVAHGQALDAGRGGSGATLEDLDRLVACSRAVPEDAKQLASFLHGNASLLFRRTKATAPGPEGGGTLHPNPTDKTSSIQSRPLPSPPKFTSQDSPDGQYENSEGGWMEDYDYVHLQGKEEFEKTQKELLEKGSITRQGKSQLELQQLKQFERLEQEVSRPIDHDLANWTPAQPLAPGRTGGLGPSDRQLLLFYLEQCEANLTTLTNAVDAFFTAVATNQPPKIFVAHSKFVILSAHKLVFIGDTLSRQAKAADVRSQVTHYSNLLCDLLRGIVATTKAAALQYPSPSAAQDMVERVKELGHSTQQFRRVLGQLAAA
inactive: ibrutinib 0.024 | [1] 0.02 | ralimetinib -0.009 | [2] 0 | [3] 0.01 | [4] 0.03 | [5] -0.056 | [6] -0.014 | [7] 0.006 | [8] -0.033

BMS1 (UniProt Q14692)
inactive: ibrutinib 0.095 | [1] 0.018 | ralimetinib 0.018 | [2] -0.041 | [3] -0.008 | [4] -0.011 | [5] 0.007 | [6] 0.049 | [7] 0.034 | [8] 0.032

CBR1 (UniProt P16152)
inactive: ibrutinib 0.04 | [1] -0.017 | ralimetinib 0.009 | [2] 0.006 | [3] 0.001 | [4] -0.032 | [5] 0.045 | [6] -0.015 | [7] 0.02 | [8] -0.003

BLM (UniProt P54132)
UniProt P54132, sequence (P54132 whole entry, looked up): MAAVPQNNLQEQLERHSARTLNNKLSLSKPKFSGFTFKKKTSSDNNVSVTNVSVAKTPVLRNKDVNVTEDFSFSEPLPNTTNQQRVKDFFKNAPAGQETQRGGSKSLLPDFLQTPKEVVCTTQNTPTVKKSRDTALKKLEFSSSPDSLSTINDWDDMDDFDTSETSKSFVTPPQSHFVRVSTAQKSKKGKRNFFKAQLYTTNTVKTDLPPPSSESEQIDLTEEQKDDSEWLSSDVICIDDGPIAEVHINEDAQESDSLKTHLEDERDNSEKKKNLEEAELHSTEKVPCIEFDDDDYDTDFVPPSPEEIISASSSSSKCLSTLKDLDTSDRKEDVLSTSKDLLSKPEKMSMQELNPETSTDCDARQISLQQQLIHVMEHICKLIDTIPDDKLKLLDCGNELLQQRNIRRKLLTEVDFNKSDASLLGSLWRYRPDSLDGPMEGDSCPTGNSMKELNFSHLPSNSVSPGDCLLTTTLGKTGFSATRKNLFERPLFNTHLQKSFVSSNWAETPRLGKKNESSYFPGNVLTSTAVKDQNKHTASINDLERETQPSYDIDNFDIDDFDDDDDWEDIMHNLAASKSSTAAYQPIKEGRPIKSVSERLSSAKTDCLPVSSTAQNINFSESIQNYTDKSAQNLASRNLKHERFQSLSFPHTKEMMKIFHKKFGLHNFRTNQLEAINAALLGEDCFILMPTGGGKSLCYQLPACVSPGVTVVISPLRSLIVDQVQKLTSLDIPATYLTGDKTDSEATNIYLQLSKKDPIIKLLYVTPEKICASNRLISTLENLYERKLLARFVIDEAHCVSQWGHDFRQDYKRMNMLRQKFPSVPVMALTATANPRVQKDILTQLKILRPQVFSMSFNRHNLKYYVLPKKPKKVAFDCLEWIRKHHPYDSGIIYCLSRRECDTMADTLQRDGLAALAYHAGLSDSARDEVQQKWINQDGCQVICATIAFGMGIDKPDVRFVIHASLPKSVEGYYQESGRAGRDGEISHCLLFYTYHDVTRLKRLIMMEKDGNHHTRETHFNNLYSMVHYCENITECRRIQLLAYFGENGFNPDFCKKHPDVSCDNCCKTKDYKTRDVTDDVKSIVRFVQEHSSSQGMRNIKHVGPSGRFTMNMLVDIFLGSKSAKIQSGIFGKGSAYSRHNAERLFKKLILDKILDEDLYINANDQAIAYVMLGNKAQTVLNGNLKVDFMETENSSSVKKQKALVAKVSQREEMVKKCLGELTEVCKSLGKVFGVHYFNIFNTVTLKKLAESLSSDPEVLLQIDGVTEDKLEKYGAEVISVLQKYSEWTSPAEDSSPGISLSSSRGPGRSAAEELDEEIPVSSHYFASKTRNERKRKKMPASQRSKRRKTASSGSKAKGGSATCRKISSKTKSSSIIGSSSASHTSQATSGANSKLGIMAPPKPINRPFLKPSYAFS
inactive: ibrutinib 0.128 | [1] 0.026 | ralimetinib -0.015 | [2] 0.031 | [3] -0.005 | [4] -0.019 | [5] 0.03 | [6] -0.058 | [7] 0.019 | [8] 0.036

ATG7 (UniProt O95352)
inactive: ibrutinib 0.014 | [1] -0.008 | ralimetinib 0.026 | [2] -0.016 | [3] -0.022 | [4] 0.021 | [5] 0.002 | [6] -0.001 | [7] 0.011 | [8] 0.027

CCDC47 (UniProt Q96A33)
inactive: ibrutinib 0 | [1] 0.002 | ralimetinib 0.01 | [2] -0.063 | [3] -0.042 | [4] 0.044 | [5] -0.002 | [6] 0.041 | [7] 0.045 | [8] -0.013

ATP9B (UniProt O43861)
inactive: ibrutinib -0.156 | [1] 0.08 | ralimetinib -0.044 | [2] -0.053 | [3] -0.021 | [4] 0.225 | [5] 0.049 | [6] 0 | [7] 0.079 | [8] -0.054

CHAF1A (UniProt Q13111)
inactive: ibrutinib 0.026 | [1] -0.017 | ralimetinib 0.011 | [2] 0.018 | [3] 0.032 | [4] 0.049 | [5] -0.043 | [6] 0.001 | [7] 0.001 | [8] 0.012

BCL2L12 (UniProt Q9HB09)
inactive: ibrutinib -0.26 | [1] -0.084 | ralimetinib 0.073 | [2] -0.024 | [3] 0.057 | [4] 0 | [5] -0.021 | [6] 0.028 | [7] -0.024 | [8] 0.099

BSDC1 (UniProt Q9NW68)
inactive: ibrutinib 0.048 | [1] 0.008 | ralimetinib -0.004 | [2] -0.023 | [3] 0.062 | [4] 0.038 | [5] 0.01 | [6] 0.022 | [7] -0.047 | [8] 0.011

CD63 (UniProt P08962)
UniProt P08962, sequence (P08962 whole entry, looked up): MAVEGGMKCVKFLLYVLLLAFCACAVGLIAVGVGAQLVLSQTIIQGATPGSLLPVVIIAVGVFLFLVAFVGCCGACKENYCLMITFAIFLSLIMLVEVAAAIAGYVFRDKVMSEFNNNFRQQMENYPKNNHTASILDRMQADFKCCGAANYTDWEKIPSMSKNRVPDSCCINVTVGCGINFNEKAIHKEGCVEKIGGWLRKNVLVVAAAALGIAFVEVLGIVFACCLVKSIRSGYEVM
inactive: ibrutinib -0.012 | [1] -0.063 | ralimetinib 0.078 | [2] -0.023 | [3] 0.017 | [4] 0.005 | [5] 0.049 | [6] 0 | [7] 0.039 | [8] 0.023

CCDC22 (UniProt O60826)
UniProt O60826, sequence (O60826 whole entry, looked up): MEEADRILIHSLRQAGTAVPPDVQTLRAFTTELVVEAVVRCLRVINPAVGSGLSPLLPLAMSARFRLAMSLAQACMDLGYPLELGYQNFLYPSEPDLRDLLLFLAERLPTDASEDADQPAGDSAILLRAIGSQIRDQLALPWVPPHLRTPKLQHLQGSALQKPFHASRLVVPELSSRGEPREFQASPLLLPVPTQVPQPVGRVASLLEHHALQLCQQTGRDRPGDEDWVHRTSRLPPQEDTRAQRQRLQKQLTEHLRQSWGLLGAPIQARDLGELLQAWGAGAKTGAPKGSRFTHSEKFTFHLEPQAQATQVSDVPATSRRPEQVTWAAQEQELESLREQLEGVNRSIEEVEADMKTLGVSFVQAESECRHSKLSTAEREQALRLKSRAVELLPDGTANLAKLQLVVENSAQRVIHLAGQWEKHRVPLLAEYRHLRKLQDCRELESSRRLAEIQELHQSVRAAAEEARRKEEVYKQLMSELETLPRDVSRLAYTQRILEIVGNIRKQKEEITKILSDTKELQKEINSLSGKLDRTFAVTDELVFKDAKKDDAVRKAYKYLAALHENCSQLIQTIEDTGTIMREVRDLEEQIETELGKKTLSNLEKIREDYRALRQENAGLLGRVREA
inactive: ibrutinib 0.006 | [1] 0.033 | ralimetinib -0.005 | [2] -0.045 | [3] -0.009 | [4] 0.005 | [5] 0.001 | [6] -0.01 | [7] 0.025 | [8] -0.027

CDC42EP4 (UniProt Q9H3Q1)
UniProt Q9H3Q1, sequence (Q9H3Q1 whole entry, looked up): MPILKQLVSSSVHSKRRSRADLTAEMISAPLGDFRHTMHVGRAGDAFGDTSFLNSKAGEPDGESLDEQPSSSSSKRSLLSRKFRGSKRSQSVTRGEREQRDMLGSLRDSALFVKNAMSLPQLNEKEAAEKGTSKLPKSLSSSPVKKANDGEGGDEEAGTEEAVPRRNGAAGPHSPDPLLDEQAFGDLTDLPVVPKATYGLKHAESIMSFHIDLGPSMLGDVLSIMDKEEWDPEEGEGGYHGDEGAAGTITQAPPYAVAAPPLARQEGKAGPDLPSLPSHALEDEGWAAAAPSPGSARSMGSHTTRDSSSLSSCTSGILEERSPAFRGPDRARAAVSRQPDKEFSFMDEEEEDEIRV
inactive: ibrutinib 0.07 | [1] -0.014 | ralimetinib 0.034 | [2] -0.006 | [3] 0.01 | [4] 0.024 | [5] 0.026 | [6] 0.155 | [7] -0.018 | [8] -0.035
